# Test results published in paper PMC7862700, “An all-to-all approach to the identification of sequence-specific readers for epigenetic DNA modifications on cytosine”.
# What was measured:
# Assay in all cases: DAPPL (digital affinity profiling via proximity ligation, sequencing); 10 mM Tris-HCl pH 7.5, 50 mM NaCl, 1 mM DTT, 4% glycerol, room temperature, 30 min; GST-TFs on glutathione beads, 16-mer random dsDNA library, 0.1% formaldehyde crosslink after washing; high values mean tight binding
# [1] = target: T1, FLI1 (Homo sapiens, UniProt Q01543 1-452); details: protein: recombinant; tags: N-terminal GST; dsDNA, one strand shown
# T1 sequence: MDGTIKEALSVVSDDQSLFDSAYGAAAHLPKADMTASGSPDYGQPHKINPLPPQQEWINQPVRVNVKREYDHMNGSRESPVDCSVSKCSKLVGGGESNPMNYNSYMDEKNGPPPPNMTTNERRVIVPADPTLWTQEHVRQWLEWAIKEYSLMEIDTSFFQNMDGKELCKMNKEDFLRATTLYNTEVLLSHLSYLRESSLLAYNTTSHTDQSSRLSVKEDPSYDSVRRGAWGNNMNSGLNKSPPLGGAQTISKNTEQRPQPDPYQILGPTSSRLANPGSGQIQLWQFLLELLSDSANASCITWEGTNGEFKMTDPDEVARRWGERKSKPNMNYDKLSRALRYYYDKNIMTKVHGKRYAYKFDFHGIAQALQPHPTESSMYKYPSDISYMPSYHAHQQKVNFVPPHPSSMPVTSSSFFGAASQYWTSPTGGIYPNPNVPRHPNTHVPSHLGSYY
# Outline: (§1)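 Pools of DNA-barcoded human transcription factors, expressed in yeast as GST fusions on glutathione beads and combined with a tag-only sample, were incubated with 200 nmole of a 16-mer random double-stranded DNA library. Incubation took 30 min at room temperature in Tris/NaCl/DTT/glycerol buffer and was followed by washing, 0.1% formaldehyde crosslinking, proximity ligation (BsaI/T4 ligase, 1 h, 37 °C), PCR amplification and sequencing on an Illumina NextSeq500. Binding signal is the ratio of a hexamer's read frequency for a factor to its frequency for the tag-only sample.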
# [2] = target: T2, ELK1 (Homo sapiens, UniProt P19419 1-428); details: protein: recombinant; tags: N-terminal GST; dsDNA, one strand shown
# T2 sequence: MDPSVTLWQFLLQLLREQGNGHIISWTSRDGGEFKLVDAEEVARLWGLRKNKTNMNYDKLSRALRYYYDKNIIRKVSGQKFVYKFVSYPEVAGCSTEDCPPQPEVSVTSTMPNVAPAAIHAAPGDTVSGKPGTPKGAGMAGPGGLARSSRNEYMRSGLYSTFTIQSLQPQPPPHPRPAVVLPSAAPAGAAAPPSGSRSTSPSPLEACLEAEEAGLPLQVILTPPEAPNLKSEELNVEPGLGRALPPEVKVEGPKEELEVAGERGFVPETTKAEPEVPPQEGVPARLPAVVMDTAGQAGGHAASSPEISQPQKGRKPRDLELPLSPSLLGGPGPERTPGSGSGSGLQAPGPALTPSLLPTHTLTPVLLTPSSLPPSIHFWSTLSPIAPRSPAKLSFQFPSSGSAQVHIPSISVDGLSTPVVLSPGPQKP
# Outline: as §1
# [3] = target: T3, GABPA (Homo sapiens, UniProt Q06546 1-454); details: protein: recombinant; tags: N-terminal GST; dsDNA, one strand shown
# T3 sequence: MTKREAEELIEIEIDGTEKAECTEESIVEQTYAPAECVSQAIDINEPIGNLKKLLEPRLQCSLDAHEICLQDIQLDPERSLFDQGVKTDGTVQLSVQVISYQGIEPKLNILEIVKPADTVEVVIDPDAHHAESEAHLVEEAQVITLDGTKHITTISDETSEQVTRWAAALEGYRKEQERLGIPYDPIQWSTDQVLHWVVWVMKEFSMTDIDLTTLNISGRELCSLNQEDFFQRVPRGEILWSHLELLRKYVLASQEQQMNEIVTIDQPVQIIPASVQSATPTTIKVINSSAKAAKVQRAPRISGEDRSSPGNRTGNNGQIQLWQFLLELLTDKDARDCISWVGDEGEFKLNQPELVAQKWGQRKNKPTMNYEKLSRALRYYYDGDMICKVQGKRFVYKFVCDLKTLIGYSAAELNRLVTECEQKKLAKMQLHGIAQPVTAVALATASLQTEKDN
# Outline: as §1
# [4] = target: T4, ERG (Homo sapiens, UniProt P11308 1-479); details: protein: recombinant; tags: N-terminal GST; dsDNA, one strand shown
# T4 sequence: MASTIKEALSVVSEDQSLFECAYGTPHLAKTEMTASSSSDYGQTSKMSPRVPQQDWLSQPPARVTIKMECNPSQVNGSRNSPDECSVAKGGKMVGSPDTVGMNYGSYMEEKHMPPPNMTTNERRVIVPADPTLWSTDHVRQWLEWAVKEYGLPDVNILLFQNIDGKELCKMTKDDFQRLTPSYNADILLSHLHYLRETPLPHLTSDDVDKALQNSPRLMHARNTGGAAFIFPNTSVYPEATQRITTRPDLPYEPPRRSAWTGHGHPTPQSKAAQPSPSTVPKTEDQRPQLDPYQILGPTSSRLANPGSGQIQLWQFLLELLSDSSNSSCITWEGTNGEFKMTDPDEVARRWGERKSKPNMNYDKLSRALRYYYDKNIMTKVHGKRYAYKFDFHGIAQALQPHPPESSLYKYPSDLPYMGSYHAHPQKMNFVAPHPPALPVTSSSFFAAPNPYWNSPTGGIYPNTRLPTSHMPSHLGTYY
# Outline: as §1
# [5] = target: ELF1 (Homo sapiens, UniProt P32519 1-619); details: protein: recombinant; tags: N-terminal GST; dsDNA, one strand shown
# ELF1, sequence (P32519 whole entry): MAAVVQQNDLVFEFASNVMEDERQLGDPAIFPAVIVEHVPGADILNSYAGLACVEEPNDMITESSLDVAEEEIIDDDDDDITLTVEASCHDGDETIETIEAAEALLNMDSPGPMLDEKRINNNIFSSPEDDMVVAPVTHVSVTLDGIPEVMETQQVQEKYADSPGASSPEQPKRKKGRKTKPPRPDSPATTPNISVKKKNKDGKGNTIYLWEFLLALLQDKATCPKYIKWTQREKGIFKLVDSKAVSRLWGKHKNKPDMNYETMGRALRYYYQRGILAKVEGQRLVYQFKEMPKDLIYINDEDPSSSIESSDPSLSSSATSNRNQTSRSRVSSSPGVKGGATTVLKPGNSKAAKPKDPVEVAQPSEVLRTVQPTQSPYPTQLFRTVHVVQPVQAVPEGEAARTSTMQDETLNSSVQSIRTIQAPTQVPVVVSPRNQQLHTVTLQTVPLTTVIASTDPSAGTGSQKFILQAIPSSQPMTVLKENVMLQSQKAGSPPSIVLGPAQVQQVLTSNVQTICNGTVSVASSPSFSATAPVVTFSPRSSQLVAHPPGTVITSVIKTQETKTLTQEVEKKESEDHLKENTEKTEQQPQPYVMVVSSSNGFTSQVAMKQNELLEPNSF
# Outline: as §1
# [6] = target: T5, EHF (Homo sapiens, UniProt Q9NZC4 1-300); details: protein: recombinant; tags: N-terminal GST; dsDNA, one strand shown
# T5 sequence: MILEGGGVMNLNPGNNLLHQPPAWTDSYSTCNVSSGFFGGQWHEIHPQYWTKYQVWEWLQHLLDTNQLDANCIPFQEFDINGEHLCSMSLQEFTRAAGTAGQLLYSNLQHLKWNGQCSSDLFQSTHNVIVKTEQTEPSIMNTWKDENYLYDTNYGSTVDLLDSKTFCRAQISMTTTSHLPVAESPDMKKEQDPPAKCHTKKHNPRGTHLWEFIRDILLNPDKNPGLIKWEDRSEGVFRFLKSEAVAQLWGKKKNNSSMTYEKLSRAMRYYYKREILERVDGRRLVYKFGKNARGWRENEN
# Outline: as §1
# [7] = target: SPIB (Homo sapiens, UniProt Q01892 1-262); details: protein: recombinant; tags: N-terminal GST; dsDNA, one strand shown
# SPIB, sequence (Q01892 whole entry): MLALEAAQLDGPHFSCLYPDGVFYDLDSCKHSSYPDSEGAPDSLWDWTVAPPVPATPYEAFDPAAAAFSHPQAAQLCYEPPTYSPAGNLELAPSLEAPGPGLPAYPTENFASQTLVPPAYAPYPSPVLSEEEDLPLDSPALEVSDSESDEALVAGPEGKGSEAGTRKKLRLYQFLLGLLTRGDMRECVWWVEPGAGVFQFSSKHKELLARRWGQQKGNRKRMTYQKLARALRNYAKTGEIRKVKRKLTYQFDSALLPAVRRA
# Outline: as §1
# [8] = target: T6, FEV (Homo sapiens, UniProt Q99581 1-238); details: protein: recombinant; tags: N-terminal GST; dsDNA, one strand shown
# T6 sequence: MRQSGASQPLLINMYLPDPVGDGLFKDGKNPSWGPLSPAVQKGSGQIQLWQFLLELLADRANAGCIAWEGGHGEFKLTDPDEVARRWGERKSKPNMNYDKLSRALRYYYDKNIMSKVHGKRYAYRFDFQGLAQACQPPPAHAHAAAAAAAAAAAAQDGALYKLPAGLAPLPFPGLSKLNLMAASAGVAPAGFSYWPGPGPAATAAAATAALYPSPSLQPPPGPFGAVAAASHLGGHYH
# Outline: as §1
# [9] = target: ETV5 (Homo sapiens, UniProt P41161 1-510); details: protein: recombinant; tags: N-terminal GST; dsDNA, one strand shown
# ETV5, sequence (P41161 whole entry): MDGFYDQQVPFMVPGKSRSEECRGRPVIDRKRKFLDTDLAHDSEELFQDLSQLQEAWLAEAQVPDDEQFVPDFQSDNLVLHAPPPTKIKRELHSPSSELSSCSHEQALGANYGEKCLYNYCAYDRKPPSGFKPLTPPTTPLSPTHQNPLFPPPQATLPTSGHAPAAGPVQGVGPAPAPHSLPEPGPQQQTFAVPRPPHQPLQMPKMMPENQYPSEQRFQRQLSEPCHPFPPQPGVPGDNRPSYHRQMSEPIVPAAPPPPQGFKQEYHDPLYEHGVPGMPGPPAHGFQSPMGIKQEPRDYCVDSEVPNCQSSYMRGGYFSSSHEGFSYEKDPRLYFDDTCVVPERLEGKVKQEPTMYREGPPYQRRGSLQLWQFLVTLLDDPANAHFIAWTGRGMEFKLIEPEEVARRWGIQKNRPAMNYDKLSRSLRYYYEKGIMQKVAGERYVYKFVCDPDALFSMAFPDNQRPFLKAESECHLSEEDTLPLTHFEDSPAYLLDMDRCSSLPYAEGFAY
# Outline: as §1
# [10] = target: HSF1 (Homo sapiens, UniProt Q00613 1-529); details: protein: recombinant; tags: N-terminal GST; chain copies: 3; dsDNA, one strand shown
# HSF1, sequence (Q00613 whole entry): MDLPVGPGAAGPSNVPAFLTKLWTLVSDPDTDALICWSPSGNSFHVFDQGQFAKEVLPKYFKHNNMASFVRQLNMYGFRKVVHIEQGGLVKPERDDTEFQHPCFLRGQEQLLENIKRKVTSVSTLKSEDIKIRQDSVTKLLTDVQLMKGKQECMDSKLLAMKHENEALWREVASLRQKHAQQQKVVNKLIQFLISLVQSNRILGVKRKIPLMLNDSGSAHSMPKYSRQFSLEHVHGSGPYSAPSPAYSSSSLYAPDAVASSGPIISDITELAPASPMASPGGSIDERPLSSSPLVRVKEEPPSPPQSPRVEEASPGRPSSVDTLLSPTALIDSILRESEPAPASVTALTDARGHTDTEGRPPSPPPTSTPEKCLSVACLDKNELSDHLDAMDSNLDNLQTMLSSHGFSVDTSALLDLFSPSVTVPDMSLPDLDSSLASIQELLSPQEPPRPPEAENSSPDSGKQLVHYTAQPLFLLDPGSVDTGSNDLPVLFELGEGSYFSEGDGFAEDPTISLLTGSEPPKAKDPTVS
# Outline: as §1
# [11] = target: T7, SPIC (Homo sapiens, UniProt Q8N5J4 1-248); details: protein: recombinant; tags: N-terminal GST; dsDNA, one strand shown
# T7 sequence: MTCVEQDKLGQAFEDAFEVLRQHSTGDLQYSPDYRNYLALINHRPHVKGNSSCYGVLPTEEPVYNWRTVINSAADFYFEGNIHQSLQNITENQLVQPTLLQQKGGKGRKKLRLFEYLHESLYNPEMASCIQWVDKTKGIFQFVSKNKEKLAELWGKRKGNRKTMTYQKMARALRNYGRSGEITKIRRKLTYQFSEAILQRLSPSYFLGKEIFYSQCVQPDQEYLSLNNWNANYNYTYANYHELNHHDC
# Outline: as §1
# [12] = target: ELF4 (Homo sapiens, UniProt Q99607 1-663); details: protein: recombinant; tags: N-terminal GST; dsDNA, one strand shown
# ELF4, sequence (Q99607 whole entry): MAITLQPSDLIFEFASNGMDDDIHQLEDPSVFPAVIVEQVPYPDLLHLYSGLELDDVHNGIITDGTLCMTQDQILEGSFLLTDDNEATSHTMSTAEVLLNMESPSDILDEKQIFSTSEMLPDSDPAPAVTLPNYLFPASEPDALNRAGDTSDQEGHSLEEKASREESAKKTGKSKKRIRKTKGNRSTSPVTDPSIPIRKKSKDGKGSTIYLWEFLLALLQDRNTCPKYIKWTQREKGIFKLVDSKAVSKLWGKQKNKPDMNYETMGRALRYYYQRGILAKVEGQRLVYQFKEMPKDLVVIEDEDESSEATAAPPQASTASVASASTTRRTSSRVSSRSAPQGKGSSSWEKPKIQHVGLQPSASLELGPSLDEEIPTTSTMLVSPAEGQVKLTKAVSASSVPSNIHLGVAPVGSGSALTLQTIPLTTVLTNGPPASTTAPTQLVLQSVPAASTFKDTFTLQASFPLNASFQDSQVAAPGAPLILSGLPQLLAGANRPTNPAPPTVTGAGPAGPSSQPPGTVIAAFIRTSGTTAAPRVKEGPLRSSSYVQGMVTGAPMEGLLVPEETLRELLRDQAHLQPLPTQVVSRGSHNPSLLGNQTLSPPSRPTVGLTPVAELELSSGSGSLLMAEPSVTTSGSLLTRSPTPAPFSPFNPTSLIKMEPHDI
# Outline: as §1
# [13] = target: T8, ELK4 (Homo sapiens, UniProt P28324-2 1-405); details: protein: recombinant; tags: N-terminal GST; dsDNA, one strand shown
# T8 sequence: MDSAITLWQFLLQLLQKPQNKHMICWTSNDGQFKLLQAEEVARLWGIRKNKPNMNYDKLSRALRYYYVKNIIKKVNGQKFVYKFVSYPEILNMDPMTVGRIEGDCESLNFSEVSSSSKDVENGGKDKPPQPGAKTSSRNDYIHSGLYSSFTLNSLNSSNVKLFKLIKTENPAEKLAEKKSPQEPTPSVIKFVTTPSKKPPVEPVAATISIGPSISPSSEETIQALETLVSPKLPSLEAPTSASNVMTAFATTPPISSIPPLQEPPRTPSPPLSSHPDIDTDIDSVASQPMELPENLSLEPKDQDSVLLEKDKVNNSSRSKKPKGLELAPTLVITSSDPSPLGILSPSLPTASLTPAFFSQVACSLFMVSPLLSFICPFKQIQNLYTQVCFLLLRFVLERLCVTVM
# Outline: as §1
# [14] = target: T9, ETV2 (Homo sapiens, UniProt O00321 1-342); details: protein: recombinant; tags: N-terminal GST; dsDNA, one strand shown
# T9 sequence: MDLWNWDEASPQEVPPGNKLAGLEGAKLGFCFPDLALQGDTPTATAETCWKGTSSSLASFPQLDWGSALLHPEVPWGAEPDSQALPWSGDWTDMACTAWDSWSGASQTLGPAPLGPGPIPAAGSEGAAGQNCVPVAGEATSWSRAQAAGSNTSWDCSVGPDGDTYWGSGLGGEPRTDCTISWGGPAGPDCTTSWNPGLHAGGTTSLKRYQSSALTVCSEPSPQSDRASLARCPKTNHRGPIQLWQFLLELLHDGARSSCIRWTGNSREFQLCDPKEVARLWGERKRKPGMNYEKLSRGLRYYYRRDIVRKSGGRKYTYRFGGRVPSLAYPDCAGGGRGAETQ
# Outline: as §1
# [15] = target: T10, ELF3 (Homo sapiens, UniProt P78545 1-371); details: protein: recombinant; tags: N-terminal GST; dsDNA, one strand shown
# T10 sequence: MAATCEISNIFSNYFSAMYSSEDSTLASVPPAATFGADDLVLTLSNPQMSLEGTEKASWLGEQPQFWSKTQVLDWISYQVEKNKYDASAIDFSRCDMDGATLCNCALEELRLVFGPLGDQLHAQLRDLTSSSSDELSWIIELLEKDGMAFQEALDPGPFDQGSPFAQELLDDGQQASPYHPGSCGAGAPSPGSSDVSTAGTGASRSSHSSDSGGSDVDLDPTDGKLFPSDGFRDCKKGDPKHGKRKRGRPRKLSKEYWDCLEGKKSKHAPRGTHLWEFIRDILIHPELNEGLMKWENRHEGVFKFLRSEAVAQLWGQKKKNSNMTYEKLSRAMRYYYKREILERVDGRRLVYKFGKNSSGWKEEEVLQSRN
# Outline: as §1
# [16] = target: CRX (Homo sapiens, UniProt O43186 1-299); details: protein: recombinant; tags: N-terminal GST; dsDNA, one strand shown
# CRX, sequence (O43186 whole entry): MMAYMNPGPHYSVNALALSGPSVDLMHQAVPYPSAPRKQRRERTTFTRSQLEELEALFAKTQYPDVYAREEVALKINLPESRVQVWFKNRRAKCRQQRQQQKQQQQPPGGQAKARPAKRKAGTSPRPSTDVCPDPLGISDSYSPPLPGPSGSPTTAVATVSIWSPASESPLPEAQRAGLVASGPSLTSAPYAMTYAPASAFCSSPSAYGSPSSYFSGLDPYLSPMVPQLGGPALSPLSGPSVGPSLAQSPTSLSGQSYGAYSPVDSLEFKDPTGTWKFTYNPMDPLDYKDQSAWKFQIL
# Outline: as §1
# [17] = target: ETV1 (Homo sapiens, UniProt P50549 1-477); details: protein: recombinant; tags: N-terminal GST; dsDNA, one strand shown
# ETV1, sequence (P50549 whole entry): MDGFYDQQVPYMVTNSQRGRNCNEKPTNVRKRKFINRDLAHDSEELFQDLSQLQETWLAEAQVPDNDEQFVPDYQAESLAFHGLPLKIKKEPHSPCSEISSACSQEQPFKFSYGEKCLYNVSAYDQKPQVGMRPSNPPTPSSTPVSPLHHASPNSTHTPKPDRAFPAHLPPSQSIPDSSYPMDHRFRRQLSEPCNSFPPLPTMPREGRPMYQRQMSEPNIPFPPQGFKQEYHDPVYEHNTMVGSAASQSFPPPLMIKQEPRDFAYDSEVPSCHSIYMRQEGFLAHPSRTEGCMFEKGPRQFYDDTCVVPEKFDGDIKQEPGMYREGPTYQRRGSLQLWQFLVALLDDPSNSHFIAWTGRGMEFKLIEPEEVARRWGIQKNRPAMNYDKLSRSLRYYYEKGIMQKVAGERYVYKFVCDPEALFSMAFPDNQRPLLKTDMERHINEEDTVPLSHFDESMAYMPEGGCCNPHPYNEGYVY
# Outline: as §1
sequence,measurement,setting,value
TTGAGC,binding signal,[1],"1.22 fold enrichment (6-mer frequency, TF over GST control)"
same,binding signal,[2],"1.01 fold enrichment (6-mer frequency, TF over GST control)"
same,binding signal,[3],"1.17 fold enrichment (6-mer frequency, TF over GST control)"
same,binding signal,[4],"1.12 fold enrichment (6-mer frequency, TF over GST control)"
same,binding signal,[5],"1.02 fold enrichment (6-mer frequency, TF over GST control)"
same,binding signal,[6],"1.06 fold enrichment (6-mer frequency, TF over GST control)"
same,binding signal,[7],"1.11 fold enrichment (6-mer frequency, TF over GST control)"
same,binding signal,[8],"1 fold enrichment (6-mer frequency, TF over GST control)"
same,binding signal,[9],"1.03 fold enrichment (6-mer frequency, TF over GST control)"
same,binding signal,[10],"1.03 fold enrichment (6-mer frequency, TF over GST control)"
same,binding signal,[11],"1.18 fold enrichment (6-mer frequency, TF over GST control)"
same,binding signal,[12],"1.06 fold enrichment (6-mer frequency, TF over GST control)"
same,binding signal,[13],"1.04 fold enrichment (6-mer frequency, TF over GST control)"
same,binding signal,[14],"1.07 fold enrichment (6-mer frequency, TF over GST control)"
same,binding signal,[15],"1.13 fold enrichment (6-mer frequency, TF over GST control)"
same,binding signal,[16],"1.28 fold enrichment (6-mer frequency, TF over GST control)"
same,binding signal,[17],"1.1 fold enrichment (6-mer frequency, TF over GST control)"
